Shown are actives, neighbours in structure and some others; about 1.5% of the full set was active somewhere.
ANO1 block – TMEM16A chloride channel inhibitors, primary screen, cell-based, HTS; Anoctamin-1 (Mus musculus), Q8BHY3; HEK293 TMEM16A/YFP iodide influx fluorescence, ionomycin; normalized B-score (activity score, 25-100; higher = stronger inhibition) at 10 µM; hit rate 1.2% among 310,000; AID 588511, 2011;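 active = ratio plate-corrected score three or more library SD toward inhibition, starting fluorescence score within five deviations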;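 note: score derived from kinetic fluorescence span divided by baseline fluorescence per well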
ABCB6 inh MLPCN – ABCB6 transporter inhibitors, primary screen, K562-ABCB6 cells, flow cytometry, MLPCN library; hit rate 0.19% among 360,000; K562-ABCB6 porphyrin accumulation, 1 h; hits give low values; fluorescence ratio to DMSO, % at 10 µM;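 active = fluorescence ratio to DMSO below 75%, the collection mean minus 3 SD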;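 note: signal is porphyrin accumulated inside mitochondria; 100% equals median channel fluorescence of DMSO control wells; lower ratio means ABCB6 inhibition with less porphyrin fluorescence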
TMEM16A act – TMEM16A chloride channel activators or potentiators, primary screen, cell-based, HTS | Anoctamin-1 (Mus musculus), Q8BHY3 | HEK293 TMEM16A/YFP-H148Q/I152L, iodide quench fluorescence; hits give low values | B-score at 10 µM | hit rate 0.3% among 340,000 | AID 623877, 2012;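 active = fluorescence-ratio B-score plate-corrected deviation score at least 3 library SD below zero, with starting fluorescence score within 5 deviations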;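 note: channel opened by trigger with iodide after compound preincubation; score built on the fluorescence ratio of max minus min over baseline; more negative score means more quench and so TMEM16A activation or potentiation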
DAGLB inhibitor – DAGLB lipase inhibitors, primary screen, biochemical, fluorescence, HTS; Diacylglycerol lipase-beta (Homo sapiens), Q8NCG7; HEK293T DAGLB membrane lysate, EnzChek fluorogenic substrate; inhibition, % at 5.17 µM; hit rate 0.059% among 340,000; AID 504411, 2011; in the data active = inhibition above about 34%;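 note: 0% = enzyme with vehicle and 100% = wells lacking enzyme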
iPSC survival up – enhancers of single-cell hiPSC survival, primary screen, ATPlite luminescence | survival enhancement, % at 20 µM | 100% = ROCK inhibitor wells, 0% = DMSO | hit rate 0.044% among 360,000; in the data active = survival enhancement above about 18%;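 note: cells exposed to compounds for 16 hours before the ATP read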
DAGLB confirm – DAGLB lipase inhibitors, retest, confirmation, biochemical, fluorescence, HEK293T membranes | shares compounds with DAGLB inhibitor | HEK293T DAGLB membrane lysate, EnzChek fluorogenic substrate | inhibition, % at 5.17 µM | hit rate 73% among 190;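 active = mean inhibition over triplicate wells above a set limit taken from the primary lipase screen, cut at about 34% in these data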;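 note: 0% = DAGLB with DMSO and 100% = wells lacking DAGLB enzyme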
TMEM16A reconf – TMEM16A chloride channel inhibitors, confirmation, cell-based, re-confirmation. shares compounds with ANO1 block. HEK293 TMEM16A/YFP-H148Q, iodide quench fluorescence; ionomycin added to raise cell calcium. inhibition, % at 10 µM. hit rate 39% among 2,300;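 active = mean duplicate percent inhibition, scaled so buffer wells are 0 and the reference blocker 100, over three buffer SD above buffer mean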
TMEM16A Ca cntr – calcium mobilization in TMEM16A/YFP HEK293 cells, confirmation, counter-screen for TMEM16A inhibitor project. Fluo4 calcium mobilization. AID 652231, 2013. hit rate 2% among 2,300. shares compounds with ANO1 block. calcium response (% of ionomycin), % at 10 µM;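 active = duplicate-averaged calcium signal over 20% of the ionomycin maximum, relative to buffer baseline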;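 note: each well's signal is peak minus trough fluorescence divided by its pre-addition baseline; 0% = buffer wells and 100% = ionomycin wells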
Parental YFP cnt – iodide YFP quench changes in parental YFP-HEK293, counter-screen for TMEM16A inhibitor project, cell-based; shares compounds with ANO1 block; ionomycin; YFP ratio F(max-min)/F0 at 10 µM; 2,300 tested, under 10 active;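 active = yellow fluorescent protein signal ratio exceeding the buffer control mean by over 5 SD of those controls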;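 note: ratio is mean of duplicate wells from kinetic YFP trace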
ClC-1 inh – ClC-1 chloride channel inhibition, selectivity assay for TMEM16A inhibitor project, cell-based, voltage-dependent ClC-1. 2,300 tested, under 10 active. CHO ClC-1-YFP, iodide influx fluorescence quench; iodide control reads 0, buffer control 100. shares compounds with ANO1 block. ratio percent, % at 10 µM;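 active = duplicate-mean ratio percent above the mean of iodide-only control wells, which defines zero, plus 5 of their SD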;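 note: higher percent means stronger block of ClC-1 iodide influx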
* marks the source's active call; other numbers are inactive results; i = inactive; nt = not tested or not shown; ! = a repeat was not active.

SMILES	ANO1 block	ABCB6 inh MLPCN	TMEM16A act	DAGLB inhibitor	iPSC survival up	TMEM16A reconf	TMEM16A Ca cntr	Parental YFP cnt	ClC-1 inh	others
Cc1ccc(C(=O)Nc2cccc(C(=O)NCc3ccccc3)c2)o1	i	95	i	-2	0	nt	nt	nt	nt
COc1ccc(NC(=O)[C@@H]2CCCN2S(=O)(=O)c2ccc(Cl)cc2)cc1	nt	100	i	-3	0	nt	nt	nt	nt
NC(c1ccccc1)c1csc(Nc2ccc(C(=O)c3ccccc3)cc2)n1 (stereo unspecified)	nt	98	nt	nt	3	nt	nt	nt	nt
COc1cccc(/C=C2\CCC(C3CCCC3)C2=O)c1OC (stereo unspecified)	25*	86	i	-12	-1	18%*	i	-0.98	-8
Cc1ccc(C(C)NC(=O)C2CCCC2)cc1C (stereo unspecified)	i	100	i	-2	0	nt	nt	nt	nt
Cc1ccc(C(=O)c2ccc(C)cc2)cc1	i	98	i	-11	-1	nt	nt	nt	nt
CCc1cc(-c2[nH]ncc2-c2ccc3c(c2)OCO3)c(O)cc1O	100*	91	i	4	0	52%*	i	-1.3	-10
Cc1cc(C)c(S(=O)(=O)/N=C2\C=C(Nc3ccc(C(=O)O)cc3)C(=O)c3ccccc32)c(C)c1	25*	102	i	36*	-1	26%*	i	-1.2	-30	DAGLB confirm=39*
Cn1cccc1C1C=C(c2ccc(C(C)(C)C)cc2)Nc2ncnn21 (stereo unspecified)	100*	97	i	-7	3	50%*	i	-0.85	-8
CC(C)(C)c1ccc(OCCOCCn2cnc3ccccc3c2=O)cc1	25*	91	i	-8	0	20%*	i	-1.2	-10
COc1ccc(N2Nc3n[nH]c(N)c3N2)cc1	i	98	i	0	1	i	i	-1.1	-4
COc1cccc(NC(=O)CCc2nc(-c3ccccc3F)no2)c1	i	102	i	-3	5	nt	nt	nt	nt
Cc1cc(C)n2nc(SCc3ncc(-c4ccccc4)o3)nc2n1	100*	91	i	-3	3	i	i	-0.99	-4
Cc1ccccc1Cc1c(C)nc2c(C(=O)N3CCN(Cc4ccc5c(c4)OCO5)CC3)cnn2c1C	i	90	i	1	2	nt	nt	nt	nt
COc1ccc(CN(C)C(=O)c2ccc(COc3ccccc3)cc2)c(OC)c1	25*	103	i	-2	0	i	i	-1.1	-5
Cn1c(=O)[nH]c(=O)c2c1nc(Br)n2CC(O)COc1ccc(Cl)cc1 (stereo unspecified)	i	90	i	2	-1	nt	nt	nt	nt
COc1ccc(CCNC(=O)CCN2C(=O)[C@@H]3Cc4ccccc4CN3C2=O)cc1OC	i	96	i	1	0	nt	nt	nt	nt
O=C(NCc1ccncc1)C(=O)Nc1nc(C23CC4CC(CC(C4)C2)C3)cs1	100*	85	i	8	-1	18%*	i	-1.1	-19
COc1cc([N+](=O)[O-])cc(/C=C2/SC(=S)N(Cc3ccccc3)C2=O)c1O	i	355	i	40*	0	nt	nt	nt	nt	DAGLB confirm=48*
O=C(Nc1ccc(S(=O)(=O)N2CCCC2)cc1)c1ccc(OCC2CCCO2)cc1 (stereo unspecified)	25*	100	i	-2	0	20%*	i	-0.98	-8
CCCOC(=O)/C(C(N)=NCc1ccccc1)=C(\O)OCCC	100*	97	i	-6	0	i	i	-0.87	-10
c1ccc(CNc2ncnc3ccccc23)cc1	25*!	97	i	-2	5	i	i	-1.2	-17
COc1cccc(OC)c1OCCCc1c(C)n[nH]c1C	i	96	i	1	3	nt	nt	nt	nt
COC(=O)c1c(C)oc2ccc(N(C(=O)c3ccncc3)S(=O)(=O)c3ccccc3)cc12	i	98	i	-1	8	nt	nt	nt	nt
COc1cc(Cl)ccc1OC1(C)CCN(Cc2cccn2-c2nccs2)C1 (stereo unspecified)	nt	97	nt	nt	-2	nt	nt	nt	nt
SMILES	ANO1 block	ABCB6 inh MLPCN	TMEM16A act	DAGLB inhibitor	iPSC survival up	TMEM16A reconf	TMEM16A Ca cntr	Parental YFP cnt	ClC-1 inh	others
CC(=O)C1(C)CCC2C3C=C(C)C4=CC(=O)CCC4(C)C3CCC21C (stereo unspecified)	nt	93	i	-8	4	nt	nt	nt	nt
COc1ccc(S(=O)(=O)NCc2cccs2)cc1	i	89	i	0	0	nt	nt	nt	nt
COc1ccc(Cl)cc1C(=O)CSc1nnnn1C1CCCCC1	100*	95	i	-13	6	i	i	-1.1	-9
CC(=O)Nc1cccc(-c2ccnc3c2CC(C(=O)Nc2cccc(NS(C)(=O)=O)c2)O3)c1 (stereo unspecified)	nt	99	nt	nt	1	nt	nt	nt	nt
CC(C)(C)c1ccc(Oc2ccc(NC(=O)c3ccco3)cn2)cc1	100*	103	i	-4	0	20%*	i	-1.1	-12
CCc1ccccc1NC(=O)CCS(=O)(=O)c1ccc(Br)cc1	i	98	i	-1	0	i	i	-0.97	-6
COc1cccc(N2C(=O)Nc3ccc(Br)cc3C2(O)C(=O)NCCCN(C)C)c1 (stereo unspecified)	i	98	i	2	0	nt	nt	nt	nt
N#Cc1cnc(Oc2ccc(Cl)cc2)nc1N	i	97	i	-1	-1	nt	nt	nt	nt
Cc1ccc(CN2CCc3c(OCc4ccc(F)cc4)cccc3C2=O)cc1	i	100	i	-13	-2	nt	nt	nt	nt
COc1cccc(C(=O)Nc2cccc(C(=O)NC3=NN(c4c(Cl)cc(Cl)cc4Cl)C(=O)C3)c2)c1	i	97	i	36*	-2	nt	nt	nt	nt	DAGLB confirm=17
OCCNc1ncnc2c1c(-c1ccccc1)c(-c1ccccc1)n2Cc1ccco1	i	129	i	-7	6	nt	nt	nt	nt

High-throughput results: PubChem, several laboratories
